From PubChem BioAssay (NCI)
Compounds without any hit were thinned out: in the full panel of roughly 83,000, 20% have a hit.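 In brief: 96-well plates, 48 h treatment, single concentration, percent growth endpoint.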 Unmarked numbers belong to inactive results. Calls of active or inactive are those of the source. Rule for the calls: active = growth percent below 10; inactive = the rest.

Tests used:
Test in all cases: NCI-60 one-dose screen, 48 h (100 = growth as untreated, 0 = no growth, -100 = all killed)
SK-MEL-2 melanoma = settings: 10 µM unless noted
EKVX NSCLC = settings: 10 µM unless noted
SN12C renal = settings: 10 µM unless noted
UO-31 renal = settings: 10 µM unless noted
TK-10 renal = settings: 10 µM unless noted
ACHN renal = settings: 10 µM unless noted
A498 renal = settings: 10 µM unless noted
MOLT-4 leukemia = settings: 10 µM unless noted
SR leukemia = settings: 10 µM unless noted
RPMI-8226 leukemia = settings: 10 µM unless noted
OVCAR-8 ovarian = settings: 10 µM unless noted
OVCAR-5 ovarian = settings: 10 µM unless noted
OVCAR-4 ovarian = settings: 10 µM unless noted
SK-OV-3 ovarian = settings: 10 µM unless noted
IGROV1 ovarian = settings: 10 µM unless noted
OVCAR-3 ovarian = settings: 10 µM unless noted
HS 578T breast = settings: 10 µM unless noted
NCI/ADR-RES ovarian = settings: 10 µM unless noted
CCRF-CEM leukemia = settings: 10 µM unless noted
CAKI-1 renal = settings: 10 µM

| SMILES | growth (SK-MEL-2 melanoma) | growth (EKVX NSCLC) | growth (SN12C renal) | growth (UO-31 renal) | growth (TK-10 renal) | growth (ACHN renal) | growth (A498 renal) | growth (MOLT-4 leukemia) | growth (SR leukemia) | growth (RPMI-8226 leukemia) | growth (OVCAR-8 ovarian) | growth (OVCAR-5 ovarian) | growth (OVCAR-4 ovarian) | growth (SK-OV-3 ovarian) | growth (IGROV1 ovarian) | growth (OVCAR-3 ovarian) | growth (HS 578T breast) | growth (NCI/ADR-RES ovarian) | growth (CCRF-CEM leukemia) | growth (CAKI-1 renal) [%] |
| --- | --- | --- | --- | --- | --- | --- | --- | --- | --- | --- | --- | --- | --- | --- | --- | --- | --- | --- | --- | --- |
| Cn1ccnc1C(=O)/C=C/c1ccc(C(=O)Nc2ccc(NC(=O)CCNC(=O)c3csc(Br)n3)cc2)cc1 | 109% | 69.9% | 40.2% | 46.6% | 89.7% | 61.8% | 100% | 70.3% | 12.5% | 14.5% | 63.9% | 78.8% | 64.1% | 100% | 41.7% | 15.5% | 95.5% | 60.9% | – | – |
| CCOC(=O)C1=C(C)Nc2nc3ccccc3n2C1c1ccccc1 (stereo not drawn) | 102% | 94.4% | 92.9% | 84.9% | 114% | 73.7% | – | 97.8% | 68.9% | 97.4% | 96.6% | 104% | 83.7% | 113% | 91.6% | 90.9% | 97.7% | 92% | 94% | – |
| COc1ccccc1/C=C/C(=O)c1nnn(-c2ccc(C(=O)O)cc2)c1C | 98.6% | 87.2% | 84.1% | 87.6% | 117% | 94% | – | 94.4% | 67% | 90.4% | 91.6% | 113% | 101% | 106% | 90.4% | 89.2% | 106% | 93.5% | 63.9% | – |
| Cc1ccc(NC(=O)c2ccc(CN3CCN(C)CC3)c(C(F)(F)F)c2)cc1Oc1ccc(-c2[nH]nc3ncnc(N)c23)cc1 | 84.1% | 109% | 80.7% | 83% | 119% | 83% | 113% | 43% | 2.87% (active) | 18.1% | 94.5% | 95.3% | 90.7% | 97% | – | 113% | 72.8% | 52% | 8.05% (active) | – |
| CC(C)=CCc1c2c(c(O)c3c1O[C@]14C(=C[C@@H]5C[C@H]1C(C)(C)O[C@@]4(C/C=C(/C)C(=O)O)C5=O)C3=O)CC(O)C(C)(C)O2 (stereo partly drawn) | -71.3% (active) | -32.5% (active) | 12.9% | -57.1% (active) | – | -11% (active) | -75.6% (active) | -7.09% (active) | -5.31% (active) | -18.5% (active) | -25.1% (active) | -10.7% (active) | 18.7% | 30.4% | – | -96.4% (active) | 15.7% | 18% | 5.72% (active) | – |
| CC[C@@](C)(NC(=O)C(C)(C)NC(=O)[C@@H](NC(=O)[C@@H]1CCCN1C(=O)C(C)(C)NC(=O)[C@H](CC(C)C)NC(=O)CNC(=O)C(C)(C)NC(=O)[C@@H](NC(=O)C(C)(C)NC(=O)[C@H](CCC(N)=O)NC(=O)[C@H](C)NC(=O)C(C)(C)NC(=O)[C@H](C)NC(=O)C(C)(C)NC(=O)[C@@H]1CCCN1C(=O)C(C)(C)NC(C)=O)C(C)C)C(C)C)C(=O)N[C@@H](CCC(N)=O)C(=O)N[C@@H](CCC(N)=O)C(=O)N[C@H](CO)Cc1ccccc1 | -9.91% [4.25 µM] (active) | 71.6% [4.25 µM] | 12.8% [4.25 µM] | 89.5% [4.25 µM] | 90% [4.25 µM] | 107% [4.25 µM] | 54.9% [4.25 µM] | 8.53% [4.25 µM] (active) | 22.2% [4.25 µM] | -10.5% [4.25 µM] (active) | 94.5% [4.25 µM] | 44.9% [4.25 µM] | 59.2% [4.25 µM] | 31.3% [4.25 µM] | 42.6% [4.25 µM] | 14.6% [4.25 µM] | 52.1% [4.25 µM] | 100% [4.25 µM] | 35.6% [4.25 µM] | – |
| CN1CCN(Cc2ccc(NC(=O)c3cncc(C#Cc4cnc5ccc(O[C@H]6CCOC6)nn45)c3)cc2C(F)(F)F)CC1 | -88% (active) | -69.7% (active) | -48.4% (active) | -94% (active) | -87.2% (active) | -97.1% (active) | -92.9% (active) | -1.92% (active) | -22.8% (active) | -15.3% (active) | -72.6% (active) | -62.5% (active) | -58.9% (active) | -26% (active) | -57.6% (active) | – | -34.1% (active) | -30.9% (active) | 2.84% (active) | – |
| COc1cc([C@H]2OC[C@H]3[C@@H]2CO[C@@H]3c2ccc(O)c(OC)c2)ccc1O | 95.3% | 80.3% | 74.6% | 83.1% | – | 93.5% | 112% | 109% | 67.3% | 72.1% | 84.2% | 86.6% | 96.6% | 69% | 69.9% | 96.8% | 107% | 85.7% | 94.2% | – |
| CC(C)N=C(N/C(N)=N/c1nc2ccccc2s1)NC(C)C | 107% | 67.6% | 45.6% | 46.4% | 80.6% | 55.4% | 72.8% | 55.2% | 49.5% | 42.7% | 67.2% | 60.8% | 93.6% | 83.4% | 39.6% | 104% | 75.9% | 63.7% | 52.9% | – |
| CC[C@@](C)(NC(=O)C(C)(C)NC(=O)[C@@H](NC(=O)[C@@H]1CCCN1C(=O)C(C)(C)NC(=O)[C@H](CC(C)C)NC(=O)CNC(=O)C(C)(C)NC(=O)[C@@H](NC(=O)C(C)(C)NC(=O)[C@H](CCC(N)=O)NC(=O)[C@H](C)NC(=O)C(C)(C)NC(=O)[C@H](C)NC(=O)C(C)(C)NC(=O)[C@H](C)NC(=O)C(C)(C)NC(C)=O)C(C)C)C(C)C)C(=O)N[C@@H](CCC(N)=O)C(=O)N[C@@H](CCC(N)=O)C(=O)N[C@H](CO)CC1CCCCC1 | -21.9% [5 µM] (active) | 65.6% [5 µM] | 9.8% [5 µM] (active) | 91.1% [5 µM] | 88.3% [5 µM] | 107% [5 µM] | 39.7% [5 µM] | 21% [5 µM] | 27.7% [5 µM] | -16.2% [5 µM] (active) | 87.7% [5 µM] | 19.9% [5 µM] | – | 18.5% [5 µM] | 42.1% [5 µM] | 19.2% [5 µM] | 46.6% [5 µM] | 101% [5 µM] | 27.4% [5 µM] | – |
| Cc1cc(O)c(=O)cc2c1C[C@H]1CC(C)(C)/C=C/C[C@]3(C)Oc4cc(=O)c(O)cc(C)c4C[C@H]3C[C@H](O)[C@@]1(C)O2 | -27.1% (active) | 3.91% (active) | 6.41% (active) | -15.8% (active) | -1.4% (active) | -3.47% (active) | -7.88% (active) | 2.51% (active) | 4.18% (active) | -0.673% (active) | 2.98% (active) | 26.9% | – | -14.3% (active) | 6.73% (active) | 14.5% | 18.7% | 1.38% (active) | 4.82% (active) | – |
| CCC(=O)Nc1cc(Nc2cc(NC3CC3)n3ncc(C#N)c3n2)ccc1C | 32.6% | 39.1% | 43.4% | 19.7% | 15.5% | 13.8% | -21.5% (active) | 40.1% | 24.5% | – | 43.4% | 18.4% | 17.1% | 21.6% | 6.78% (active) | 26.2% | -17.4% (active) | 44.2% | 17.1% | – |
| COc1cc2oc(-c3cccc(NC(=O)c4cc(NC(=O)[C@H](C)NC(=O)OC(C)(C)C)ccc4C)c3)cc(=O)c2c(OC)c1OC | – | 85.4% | 69.5% | 36.3% | 89.1% | 61.9% | 61.9% | 51.5% | 25.1% | 45% | 42.6% | 110% | 63.9% | 115% | 60.6% | – | 38.2% | 87.3% | 62.4% | 53 |
| CCC(CC)n1c(=O)c(SC2=NC3C(NN2)N(CC)C(=O)N3CC)c(C(=O)O)c2ccccc21 (stereo not drawn) | – | 52.8% | 20.1% | 39.5% | 68.8% | 27.7% | -10.5% (active) | 16.2% | 14.4% | 14.4% | 8.01% (active) | 37.3% | 65% | 40.6% | 32.6% | – | 19.3% | 20.4% | 16.6% | 36.6 |
